The text below walks through data of PubChem BioAssay (NCATS).

The nature of experiment [1]: qHTS to identify inhibitors of the type 1 interferon - major histocompatibility complex class I in skeletal muscle: primary screen against the NCATS LOPAC collection (AID 1347405).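 Note: lytic HiBiT luminescence reporting HLA-B protein level.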 Note: potency is the fitted concentration of half-maximal effect. The note with it: iHSKM muscle cells, IFN-b-induced MHC-I HiBiT luminescence, 24 h; series mostly up to 45.9 µM. The method, boiled down: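 Immortalized human C25cl48 myoblasts with HiBiT knocked into endogenous HLA-B*08:01 were stimulated with 4.0 ng/ml IFN-beta and given compounds in a 7-point, 1:4.3 titration from 46 uM final; after 24 hrs, lytic HiBiT luminescence was read.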

Experiment [2] is described as follows: qHTS for inhibitors of adenylyl cyclases using a fission yeast platform: a pilot screen against the NCATS LOPAC library (AID 1347410). The conditions noted are these: S. pombe CHP2027, fbp1-GFP fluorescence, 18 h, yeast expressing mammalian AC9 and human GNAS; series mostly up to 57.5 µM. Summed up: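 Inhibition of GNAS-stimulated AC9 activity in S. pombe was inferred from derepression of a PKA-repressed fbp1-GFP reporter, measured as cytometric fluorescence after 18 h at 30C with compounds at up to 57 µM.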
In general terms: Quantitative high-throughput screening tests each substance at several concentrations.

Experiment [3] is described as follows: Validation qHTS assay for inhibitors of Activation Induced Cytidine Deaminase (AID): UDG Counterscreen signal (AID 1347427). The conditions noted are these: biochemical UDG counterscreen, fluorescence signal; series mostly up to 115 µM. The method, boiled down:
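Counterscreen read of UDG activity (2 U/mL, 4/3x) in the FRET deamination format with AID (1 uM, 4/3x), DJC20/DJC23 substrates (250 nM, 4x), 4 h at room temperature. NaOH stop, fluorescence at 560 ex/665 em.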

Experiment [4] deals with Single-stranded DNA cytosine deaminase (Homo sapiens) (UniProt Q9GZX7). As to the kind of experiment: Validation qHTS assay for inhibitors of Activation Induced Cytidine Deaminase (AID): AID signal (AID 1347429). Note: potency is the fitted concentration of half-maximal effect. The note with it: Recombinant AID, FRET ssDNA deamination with UDG, fluorescence; series mostly up to 115 µM. Summed up: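 AID and UDG were combined and compounds added at final up to 114 uM, then DJC20/DJC23 FRET substrate was added for 4 hr at room temperature. NaOH was then added for 30 min before fluorescence was read at 540/590 nm.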
Chain of Single-stranded DNA cytosine deaminase (Homo sapiens) (Q9GZX7 whole entry, looked up): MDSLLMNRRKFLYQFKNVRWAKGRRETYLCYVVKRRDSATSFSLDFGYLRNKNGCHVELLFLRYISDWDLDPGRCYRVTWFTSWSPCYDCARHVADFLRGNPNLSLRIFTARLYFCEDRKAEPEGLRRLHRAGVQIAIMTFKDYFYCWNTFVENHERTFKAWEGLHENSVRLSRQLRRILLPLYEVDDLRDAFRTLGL

A short description of experiment [5]: Primary qHTS for inhibitors of La Crosse Virus (LACV) - induced cell death in SH-SY5Y cells (AID 1508616).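 Note: top concentration of the series differs between compounds; higher means more rescue of cells from virus-induced death.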 The conditions noted are these: SH-SY5Y LACV cytopathicity rescue, ATP luminescence, 6 d; series mostly up to 9.63 µM. The method, boiled down:
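Luminescent ATP readout (ATPLite 1step, 5 min room temperature) measured rescue from LACV-induced death after 6 days of infection at 0.01 MOI; normalized to infected DMSO wells and uninfected DMSO wells.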

A short description of experiment [6]: Primary qHTS for small molecule stabilizers of the endoplasmic reticulum resident proteome: Secreted ER Calcium Modulated Protein (SERCaMP) assay (AID 1508630). The conditions noted are these: SH-SY5Y GLuc-SERCaMP (Gaussia luciferase released on ER calcium loss) secretion, thapsigargin, luminescence; series mostly up to 38.4 µM. The method, boiled down:
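GLuc-SERCaMP-expressing SH-SY5Y cells, pretreated 16 h with compound, are challenged with thapsigargin to empty ER calcium stores; after 4 h, coelenterazine is added directly to the medium and luminescence is imaged.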

The target in a further experiment is Papain (Carica papaya) (UniProt P00784). As to the kind of experiment: Primary qHTS assay for inhibitors of the protease papain (AID 1645873).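 Note: papain turnover of Z-FR-AMC read as the AMC fluorescence gain over 10 min.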 Note: potency is the fitted concentration of half-maximal effect. The note with it: papain Z-FR-AMC cleavage, AMC fluorescence; series mostly up to 49.8 µM.
Chain of Papain (Carica papaya) (P00784 whole entry, looked up): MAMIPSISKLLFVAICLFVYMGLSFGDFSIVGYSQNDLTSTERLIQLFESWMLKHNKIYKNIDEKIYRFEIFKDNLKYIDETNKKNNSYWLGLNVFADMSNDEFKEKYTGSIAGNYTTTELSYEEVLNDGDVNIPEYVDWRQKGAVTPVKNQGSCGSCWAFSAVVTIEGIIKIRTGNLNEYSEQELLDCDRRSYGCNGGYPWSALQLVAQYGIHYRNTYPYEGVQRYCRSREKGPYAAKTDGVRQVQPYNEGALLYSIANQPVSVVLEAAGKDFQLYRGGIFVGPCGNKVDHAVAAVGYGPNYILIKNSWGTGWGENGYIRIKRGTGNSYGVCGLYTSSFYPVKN
Experiment [7] concerns the target Calcium and integrin-binding protein 1 (Homo sapiens) (UniProt Q99828). As to the kind of experiment: Validation qHTS for Identification of Calcium Integrin Binding protein 1 (CIB1) Competitor (AID 1508618). Note: potency is the fitted concentration of half-maximal effect. The conditions noted are these: CIB1-GST / FITC-alphaIIb peptide fluorescence polarization; series mostly up to 114 µM. The method, boiled down: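 Fluorescence polarization with 1 uM CIB1-GST and 100 nM FITC-alphaIIb peptide in HEPES pH 7.4, NaCl, 5 mM CaCl2, Tween20. Compounds at up to 114 uM final, preincubated with protein 15 min; read after 15 min more at RT.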

Values without a mark were called inactive. Results filed as inconclusive are left out. Active and inactive are the calls of the source. Calls come from the whole dose curve; as a rule, active = well fitted curve in the direction sought with a large enough effect; inconclusive = small, poorly fitted or top-dose-only effect, or another doubt; inactive = no such curve, though single readings can be large; an effect the other way counts as inactive or inconclusive.

Chain of Calcium and integrin-binding protein 1 (Homo sapiens) (Q99828 whole entry, looked up): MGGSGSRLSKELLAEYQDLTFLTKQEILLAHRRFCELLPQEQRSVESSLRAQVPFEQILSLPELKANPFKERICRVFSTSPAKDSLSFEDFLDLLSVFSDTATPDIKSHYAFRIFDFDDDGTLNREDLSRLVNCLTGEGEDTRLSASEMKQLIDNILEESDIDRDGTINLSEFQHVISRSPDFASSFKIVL

Regarding `Cc1cccc(C(=O)NCN2CCN(c3ccccc3C#N)CC2)c1`, the Potency entry (in experiment [1]; in experiment [3]; in experiment [4]; in experiment [5]; in experiment [6]; with Papain (Carica papaya)) was “inactive” in each case. The outcome in experiment [2] was inactive.

Take `CCCCCCC/C=C\CCCCCCCCC(=O)O`: the Potency result in experiment [1], in experiment [3], in experiment [5] and in experiment [6] was “inactive” throughout. The call in experiment [2] was inactive. For the same compound, the Potency in experiment [4] is 70.8 µM (active).

`C=C1C(=O)O[C@@H]2[C@H]3O[C@]3(C)CCC=C(C)CC[C@@H]12`: the Potency in experiment [1] was 14.1 µM (active). Further, in experiment [2], the compound was called inactive. The Potency entry (in experiment [3]; in experiment [4]; in experiment [5]; in experiment [6]; in the experiment with Papain (Carica papaya)) was “inactive” each time.

As to `CN[C@H](CC(=O)O)C(=O)O`, the Potency result (in experiment [1]; in experiment [3]; in experiment [4]; in experiment [5]; in experiment [6]; with Papain (Carica papaya)) was “inactive” throughout. In addition, the compound was classed as inactive in experiment [2].

`O=c1[nH]ccc2c(O)cccc12`: the Potency result (in experiment [1]; in experiment [3]; in experiment [4]; in experiment [5]; in experiment [6]; with Papain (Carica papaya)) was “inactive” throughout. In addition, the call in experiment [2] was inactive.

Consider `C[C@H](O)C(=O)C1=Nc2c(nc(N)[nH]c2=O)NC1`, for which the Potency result in experiment [1], in experiment [3], in experiment [4], in experiment [5] and in experiment [6] was “inactive” throughout. Also, in experiment [2], the compound was classed as inactive. Besides, the Potency with Papain (Carica papaya) is 28.2 µM (active).

For `N[C@H]1CONC1=O`, the Potency entry (in experiment [1]; in experiment [3]; in experiment [4]; in experiment [5]; with Papain (Carica papaya)) was “inactive” throughout. Also, the compound was classed as inactive in experiment [2].

Regarding `C/C(=C\c1ccc(C(=O)O)cc1)c1ccc2c(c1)C(C)(C)CCC2(C)C`, the Potency result in experiment [1], in experiment [3], in experiment [4], in experiment [5] and in experiment [6] was “inactive” each time. The call in experiment [2] was inactive.

Take `COc1ccc(CCn2nnnc2C2(c3ccc(C)cc3)CC2)cc1`: the Potency entry in experiment [1], in experiment [3], in experiment [4], in experiment [5] and in experiment [6] was “inactive” throughout. For the same compound, in experiment [2], the compound was classed as inactive.

As to `Nc1ccc2c3c(cccc13)C(=O)NC2=O`, the Potency entry in experiment [1], in experiment [3] and in experiment [4] was “inactive” in each case. Also, in experiment [2], the compound was classed as inactive. Besides, in experiment [7], the Potency is 2.51 µM (active).

With `CN1CCC2(CCN3CCc4c(oc5ccccc45)C3C2)N(C)C1=O` (stereo unspecified), the Potency result (in experiment [1]; in experiment [3]; in experiment [4]; in experiment [5]; with Papain (Carica papaya)) was “inactive” throughout. In addition, in experiment [2], the result was inactive.

In the case of `O=c1onc2n1-c1cc(Br)ccc1OC2`, the Potency entry (in experiment [1]; in experiment [3]; in experiment [4]; in experiment [5]; in experiment [6]; with Papain (Carica papaya)) was “inactive” throughout. Also, the compound was classed as inactive in experiment [2].

Turning to `CC(/C=C/c1cccc(Oc2ccc(F)cc2)c1)N(O)C(N)=O` (stereo unspecified), the Potency result in experiment [1], in experiment [3], in experiment [4], in experiment [5] and in experiment [6] was “inactive” each time. In addition, the call in experiment [2] was inactive.

For `COc1ccc(-c2cc3ncc(C)n3c(Nc3ncccc3C(N)=O)n2)cc1OC`, in experiment [1], the Potency was 3.16 µM (active). In experiment [2], the compound was classed as inactive. Besides, the Potency result in experiment [3], in experiment [4] and in experiment [7] was “inactive” in each case.

As to `O=C1C2C=CC=CC2=NC(=S)N1CCN1CCC(=C(c2ccc(F)cc2)c2ccc(F)cc2)CC1` (stereo unspecified), the Potency entry (in experiment [1]; in experiment [3]; in experiment [4]; in experiment [5]; in experiment [6]; in the experiment with Papain (Carica papaya)) was “inactive” in each case. For the same compound, the compound was classed as inactive in experiment [2].

Take `CC(=O)O[C@H]1Cc2ccccc2N(C(N)=O)c2ccccc21`: the Potency result (in experiment [1]; in experiment [3]; in experiment [4]; in experiment [5]; with Papain (Carica papaya)) was “inactive” in each case. The result in experiment [2] was inactive.

`O=[N+]([O-])c1cccc2c(Br)[nH]nc12`: the Potency result (in experiment [1]; in experiment [3]; in experiment [4]; in experiment [5]; with Papain (Carica papaya)) was “inactive” in each case. Moreover, the outcome in experiment [2] was inactive.

For `NC(N)=N[C@@H](CCC(=O)O)C(=O)O`, the Potency result (in experiment [1]; in experiment [3]; in experiment [4]; in experiment [5]; in experiment [6]; in the experiment with Papain (Carica papaya)) was “inactive” throughout. The outcome in experiment [2] was inactive.

On to `O=c1onc2cnc3ccccc3n12`, for which the Potency result in experiment [1], in experiment [3], in experiment [4], in experiment [5] and in experiment [6] was “inactive” in each case. For the same compound, the call in experiment [2] was inactive.

With `Cc1ccc2c(c1)C(N1CCN(C)CC1)=Nc1cccnc1N2`, the Potency entry in experiment [1], in experiment [3], in experiment [4] and in experiment [7] was “inactive” in each case. Also, the outcome in experiment [2] was inactive.

Turning to `Nc1ncnc2c1nc(Sc1ccc(Cl)cc1)n2[C@H]1OC2COP(=O)(O)O[C@@H]2C1O` (stereo partly specified), the Potency entry (in experiment [1]; in experiment [3]; in experiment [4]; in experiment [5]; in experiment [6]; in the experiment with Papain (Carica papaya)) was “inactive” each time. In addition, in experiment [2], the outcome was inactive.

In the case of `NC1CCN(O)C1=O` (stereo unspecified), the Potency result in experiment [1], in experiment [3], in experiment [4] and in experiment [7] was “inactive” throughout. For the same compound, the compound was called inactive in experiment [2].

On to `NCC(O)c1ccc(O)c(O)c1` (stereo unspecified), for which the Potency result in experiment [1], in experiment [3], in experiment [4], in experiment [5] and in experiment [6] was “inactive” in each case. In addition, the compound was called inactive in experiment [2].

`CC(C)C[C@H](NC(=O)C1OC1C(=O)O)C(=O)NCCCCN=C(N)N` (stereo partly specified): the Potency result (in experiment [1]; in experiment [3]; in experiment [4]; in experiment [5]; in experiment [6]; with Papain (Carica papaya)) was “inactive” throughout. Further, in experiment [2], the compound was called inactive.

For the compound `Nc1nc2[nH]c(=O)cnc2c(=O)[nH]1`, the Potency result (in experiment [1]; in experiment [3]; in experiment [4]; in experiment [5]; in the experiment with Papain (Carica papaya)) was “inactive” each time. Further, the result in experiment [2] was inactive.

As for `O=C(O)/C(=C/c1c(C(=O)O)[nH]c2cc(Cl)cc(Cl)c12)c1ccccc1`, the Potency result in experiment [1], in experiment [3], in experiment [4], in experiment [5] and in experiment [6] was “inactive” each time. Besides, the result in experiment [2] was inactive.

With `CC1CCN(CC[C@H]2CCCN2S(=O)(=O)c2cccc(O)c2)CC1`, the Potency entry (in experiment [1]; in experiment [3]; in experiment [4]; in experiment [5]; in the experiment with Papain (Carica papaya)) was “inactive” throughout. The compound was called inactive in experiment [2].

For the compound `CC1=C(C(=O)O)N2C(=O)[C@@H](NC(=O)C(N)C3=CCC=CC3)[C@H]2SC1` (stereo partly specified), the Potency result (in experiment [1]; in experiment [3]; in experiment [4]; in experiment [5]; with Papain (Carica papaya)) was “inactive” each time. The result in experiment [2] was inactive.

Consider `c1ccc2c(c1)CCC[C@H]2Nc1nc2ccccc2[nH]1`, for which the Potency entry (in experiment [1]; in experiment [3]; in experiment [4]; in experiment [5]; in experiment [6]; in the experiment with Papain (Carica papaya)) was “inactive” each time. For the same compound, the compound was classed as inactive in experiment [2].

For the compound `Cc1nc(N=Nc2cc(S(=O)(=O)O)c3cc([N+](=O)[O-])cc(S(=O)(=O)O)c3c2)c(COP(=O)(O)O)c(C=O)c1O`, the Potency in experiment [1] was 15.8 µM (active). In experiment [2], the call was inactive. The Potency result in experiment [3], in experiment [4], in experiment [5] and in experiment [6] was “inactive” in each case.

As to `C=C1C[C@@]23CC[C@H]4[C@@](C)(CCC[C@@]4(C)C(=O)O)[C@@H]2CC[C@]1(O)C3`, the Potency result (in experiment [1]; in experiment [3]; in experiment [4]; in experiment [5]; with Papain (Carica papaya)) was “inactive” throughout. In addition, the compound was classed as inactive in experiment [2].

Take `COC(=O)C(C)(N)Cc1ccc(O)cc1` (stereo unspecified): the Potency result (in experiment [1]; in experiment [3]; in experiment [4]; in experiment [7]; in the experiment with Papain (Carica papaya)) was “inactive” in each case. Further, in experiment [2], the outcome was inactive.

Consider `O=C(O)C1CCCNC1` (stereo unspecified), for which the Potency entry (in experiment [1]; in experiment [3]; in experiment [4]; in experiment [7]; in experiment [6]; in the experiment with Papain (Carica papaya)) was “inactive” in each case. In addition, the call in experiment [2] was inactive.
